We go through 104 compounds from ChEMBL document CHEMBL1201862, “PubChem BioAssay data set” (2004).

“And” between values parts separate entries of the source, which are not always exact repeats. Identical values can stand only once. Among all 400,000 compounds or so, about 2,100 (0.53%) were called active. About 14% were inconclusive and are not listed. The rule behind the calls is not given here. The sample as a whole holds a higher share of actives than the screen did.

This experiment deals with Ataxin-2 (Homo sapiens) (UniProt Q99700). Kind of experiment: qHTS for Inhibitors of ATXN expression. The experiment is classed as functional.
Ataxin-2 (Homo sapiens), sequence (Q99700 whole entry): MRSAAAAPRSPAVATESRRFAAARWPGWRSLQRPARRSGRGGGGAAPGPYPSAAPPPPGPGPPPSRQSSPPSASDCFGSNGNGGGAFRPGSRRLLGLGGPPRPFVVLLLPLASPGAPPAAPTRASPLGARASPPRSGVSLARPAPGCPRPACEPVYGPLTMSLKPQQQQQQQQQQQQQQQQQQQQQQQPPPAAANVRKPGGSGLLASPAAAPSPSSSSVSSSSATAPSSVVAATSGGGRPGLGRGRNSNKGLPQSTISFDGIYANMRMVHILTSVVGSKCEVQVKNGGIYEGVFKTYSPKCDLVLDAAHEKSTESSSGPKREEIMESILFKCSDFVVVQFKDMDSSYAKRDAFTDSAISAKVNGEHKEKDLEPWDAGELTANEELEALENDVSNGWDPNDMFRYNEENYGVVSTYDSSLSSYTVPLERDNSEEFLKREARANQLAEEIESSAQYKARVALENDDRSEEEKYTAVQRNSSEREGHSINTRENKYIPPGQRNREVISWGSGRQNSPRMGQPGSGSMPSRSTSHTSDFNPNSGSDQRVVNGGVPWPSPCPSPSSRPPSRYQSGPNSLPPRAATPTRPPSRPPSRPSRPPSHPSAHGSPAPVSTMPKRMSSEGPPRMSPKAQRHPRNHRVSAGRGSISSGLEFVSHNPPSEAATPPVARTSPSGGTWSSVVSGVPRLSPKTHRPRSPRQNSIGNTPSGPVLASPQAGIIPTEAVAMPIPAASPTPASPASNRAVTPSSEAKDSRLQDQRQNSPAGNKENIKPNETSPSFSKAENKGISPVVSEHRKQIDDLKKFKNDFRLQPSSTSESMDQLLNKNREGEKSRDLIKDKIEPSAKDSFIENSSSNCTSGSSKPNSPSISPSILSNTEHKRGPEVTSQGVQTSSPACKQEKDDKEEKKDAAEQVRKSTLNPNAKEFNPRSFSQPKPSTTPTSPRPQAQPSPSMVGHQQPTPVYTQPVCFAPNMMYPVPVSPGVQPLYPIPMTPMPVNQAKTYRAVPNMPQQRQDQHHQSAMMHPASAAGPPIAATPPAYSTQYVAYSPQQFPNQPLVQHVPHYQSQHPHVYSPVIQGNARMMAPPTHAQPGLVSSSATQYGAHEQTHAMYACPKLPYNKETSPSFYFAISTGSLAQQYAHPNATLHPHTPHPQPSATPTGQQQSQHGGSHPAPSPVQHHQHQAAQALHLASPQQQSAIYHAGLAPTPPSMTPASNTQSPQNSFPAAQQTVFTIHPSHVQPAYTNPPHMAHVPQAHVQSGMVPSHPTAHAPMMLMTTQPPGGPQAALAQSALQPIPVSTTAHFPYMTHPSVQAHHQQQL
`Fc1ccc(N2N=C(c3cccs3)CC2c2ccccc2)cc1` (centres undefined): the Potency result is “inactive”.
For the compound `CCCCCCc1cc2cc(-c3nnc(-c4cc(OC)c(OC)c(OC)c4)o3)c(=O)oc2cc1O`, the Potency entry was “inactive”.
The same measure for `O=C(Cn1nc(C(F)(F)F)c2c1CCCC2)Nc1ccc(Cl)cc1`: 39.8 µM (active); for `N#C/C(=C/c1ccc(F)cc1)c1nnc(NC(=O)c2ccccc2)s1`: “inactive”; for `Cc1cc(CNC(=O)c2cccc([N+](=O)[O-])c2C)c2ccccc2n1`: “inactive”.
The same measure for `C#CCn1/c(=N/C(=O)CSC(C)=O)sc2cc(F)ccc21`: 6.7 µM (active).
Regarding `N#CC(C#N)=c1ccc2c(c1)NC1(CCCCC1)N=2`, the Potency was 12.6 µM (active).
`CCOC(=O)c1c(NC(=O)C(NCCN(C)C)c2ccccc2)sc2c1CCCC2` (centres undefined): the Potency is 39.8 µM (active).
Consider `COc1ccccc1NC(=O)CSc1nnc(-c2ccoc2C)o1`, for which the Potency entry is “inactive”.
As to `COc1ccc(/C=N/Nc2ncnc3sc4c(c23)CCCC4)cc1OC`, the Potency result was “inactive”.
The value for `CCOC(=O)CCc1c(C)c2ccc3c(c2oc1=O)CN(CCCO)CO3` was “inactive”; that for `C=CCNC(S)=Nc1ccc(Br)cc1F` was “inactive”.
The same measure for `CCN(CC)c1ccc2cc(S(=O)(=O)c3ccc(Cl)cc3)c(=O)oc2c1`: “inactive”.
The value for `CC[C@@H]1C(c2ccccc2)=NN(c2ccccc2)[C@H]1C(=O)N1CCOC1=O` was “inactive”; that for `Cc1cccc2c(=O)n(C(=O)c3ccccc3)c(N)nc12` was “inactive”; that for `CCc1nccn1C(=O)c1cnn2c(C(F)F)cc(-c3ccc(C)cc3)nc12` was 31.6 µM (active).
In the case of `COCCN=C(NS(=O)(=O)c1cccs1)c1ccccc1Cl`, the Potency result was “inactive”.
Take `CCOCCCn1/c(=N/C(C)=O)c(C#N)cc2c(=O)n3cccc(C)c3nc21`: the Potency result is “inactive”.
The value for `C=CCn1c(N)c(C(=O)OC(C)(C)C)c2nc3ccccc3nc21` was “inactive”; that for `C=CCNCCCCOc1cccc(Br)c1` was “inactive”.
The value for `COc1ccc(-c2c(C)n[nH]c2-c2ccc(OC)c(C)c2O)cc1` was 39.8 µM (active).
As for `Cc1cc(/C=C2\C(=N)N3N=C(c4ccco4)SC3=NC2=O)c(C)n1Cc1ccccc1`, the Potency entry is “inactive”.
`c1ccc(Nc2scc(-c3ccccc3)[n+]2Cc2ccco2)cc1`: the Potency result is “inactive”.
The value for `O=c1cc(-c2ccccc2)c2cc(Cl)c3c(c2o1)CN(Cc1ccccc1)CO3` was “inactive”; that for `N#Cc1c(N)n(-c2ccccc2)c(=O)c2cc([N+](=O)[O-])ccc12` was “inactive”.
The same measure for `COc1cc(NC(=O)c2oc3ccccc3c2C)ccc1NC(=O)c1ccco1`: “inactive”; for `CC(=O)Nc1ccc(S(=O)(=O)NC(C)C(=O)NCC(c2ccco2)N2CCCCC2)cc1` (centres undefined): “inactive”.
On to `CCOC(=O)c1cc2c(=O)n3ccccc3nc2n(CCCOC)/c1=N\C(=O)C(C)(C)C`, for which the Potency result is “inactive”.
The same measure for `COc1cc(O)c(C(=O)/C=C/c2ccccc2)c(OC)c1`: 35.5 µM (active); for `O=c1cc(-c2ccccc2)c2ccc3c(c2o1)CN(Cc1cccc(Cl)c1)CO3`: “inactive”; for `COc1ccccc1CNC(=O)CN1C(=O)c2cccc(N)c2C1=O`: “inactive”.
The value for `COc1cc(/C=C2\CCC/C(=C\c3ccc(O)c(OC)c3)C2=O)ccc1O` was 35.5 µM (active); that for `Cc1oc(-c2cccc(NC(=O)c3ccccn3)c2)nc1CNC(=O)C#Cc1ccccc1` was “inactive”; that for `Cc1cccc(Cn2ncc(Cl)c(Cl)c2=O)c1` was 39.8 µM (active).
As for `COc1cccc(C=C(C(C)=O)C(=O)c2ccccc2)c1`, the Potency is 31.6 µM (active).
Turning to `CCCCN(CCCC)C(=O)C[n+]1cccc(/C=N/O)c1`, the Potency result is “inactive”.
Regarding `Cc1ccc(CCC(=O)Nc2ccccc2C(=O)O)o1`, the Potency result is “inactive”.
The value for `O=C(N/N=C/c1ccsc1)C1CC1` was “inactive”.
The same measure for `CC(C)C[C@H]1CN=C(Nc2ccccc2)N1CCCC1CCCCC1`: 22.4 µM (active); for `Cn1ncc(Oc2ccc([N+](=O)[O-])cc2)c(Cl)c1=O`: “inactive”; for `CCn1c(=N)c(C(=O)NC2CCCCC2)cc2c(=O)n3cc(C)ccc3nc21`: “inactive”.
For `CCOc1ccc2nc(O)c(CN(Cc3cccs3)Cc3nnnn3C(C)(C)CC)cc2c1`, the Potency is 35.5 µM (active).
The value for `COc1ccc(-c2noc(CSc3nnc(Cc4ccccc4)n3-c3cccc(C)c3)n2)cc1` was 39.8 µM (active); that for `CN(CCc1ccccc1)C(C(=O)Nc1ccc2c(c1)OCCO2)c1ccnc2ccccc12` (centres undefined) was 35.5 µM (active); that for `COC(=O)c1nc2ccc(N3CCOCC3)cc2c(C)c1C(=O)OC` was “inactive”.
Consider `O=C(O)C(c1ccccc1)N1C(=O)/C(=C\c2ccc(O)c(O)c2)SC1=S` (centres undefined), for which the Potency was 39.8 µM (active).
The value for `COc1ccc(OCc2nc3ccccc3n2C(C)C)cc1` was “inactive”; that for `CCc1ccc(OCC(O)CN2CCC(CN3C(=O)c4cccc5cccc(c45)C3=O)CC2)cc1` (centres undefined) was 39.8 µM (active).
On to `CC(C)c1ccc(C2=CC(c3ccc(C(C)C)cc3)n3nnnc3N2)cc1` (centres undefined), for which the Potency result is “inactive”.
Regarding `CC(C)CNC(=O)COC(=O)c1c2c(nc3ccccc13)/C(=C/c1cccs1)CC2`, the Potency entry is “inactive”.
For the compound `COc1ccc(C2CC(c3ccc(C(F)(F)F)cc3)=NN2c2ccc(S(N)(=O)=O)cc2)cc1` (centres undefined), the Potency entry was “inactive”.
The same measure for `Cc1ccc(C)c(OC(=O)c2cccnc2)c1`: “inactive”.
Regarding `Cc1ccccc1OCC(=O)Nc1cccc(Cl)c1C`, the Potency entry is “inactive”.
In the case of `Cc1ccc(OCCCN2CCC(C(O)(c3ccccc3)c3ccccc3)CC2)cc1`, the Potency was 35.5 µM (active).
Regarding `COc1ccc(-c2nn(-c3ccccc3)cc2/C=N/Nc2ccc3ccccc3n2)cc1OC`, the Potency result was “inactive”.
Turning to `CC(OC(=O)c1ccc([N+](=O)[O-])s1)C(=O)NC1CCCCC1C` (centres undefined), the Potency entry was “inactive”.
The same measure for `Clc1cccc2sc(N3CCN(c4ccccc4)CC3)nc12`: “inactive”; for `Oc1c(C(Nc2cccc(C(F)(F)F)c2)c2ccncc2)ccc2cccnc12` (centres undefined): “inactive”.
The same measure for `COc1ccc(-c2cc(=O)oc3c(O)c(O)ccc23)cc1`: “inactive”; for `NC1=NC[C@H](c2ccccc2)N1CCc1cc(C(F)(F)F)cc(C(F)(F)F)c1`: 28.2 µM (active); for `CCCCNC(=O)c1ccc(Cn2c(=S)[nH]c3c([nH]c4ccc(OC)cc43)c2=O)cc1`: 39.8 µM (active).
For `N#Cc1c(N2CCCCC2)nc(N)c2c(N)nc3c(c12)CC(CCl)O3` (centres undefined), the Potency result was “inactive”.
The value for `CCN(CC)C(=O)CSC(Nc1cccc(F)c1)=C(C#N)C#N` was “inactive”; that for `CCSc1ccccc1C(=O)Nc1nc(O)c2ccccc2n1` was “inactive”; that for `O=c1ccc2ccc(O)cc2o1` was “inactive”.
The same measure for `COc1cc(C(=O)Nc2ccn(C)n2)ccc1OC(F)F`: “inactive”; for `COC(=O)NCC(c1cccnc1)N1CCN(c2ccccc2)CC1` (centres undefined): “inactive”.
On to `O=C(Cn1ncc(Cl)c(Cl)c1=O)NC1CCCCC1`, for which the Potency is 28.2 µM (active).
The value for `O=C(Nc1ccc2nc3n(c(=O)c2c1)CCCCC3)c1cc([N+](=O)[O-])ccc1F` was 39.8 µM (active); that for `CCCCNC(=O)NNc1nc(Cl)cc(C)c1C#N` was “inactive”.
On to `Cc1cccc2c3c([nH]c12)CCNC3`, for which the Potency result is “inactive”.
Regarding `CC(C)(C)NC(=O)C(c1cccnc1)N(C(=O)c1csnn1)c1ccccc1` (centres undefined), the Potency entry is “inactive”.
The value for `O=C(CSc1cccc[n+]1[O-])c1cc(Cl)ccc1Cl` was 3.77 µM (active); that for `Nc1cc2sc(-c3ccc(C(=O)O)cc3)nc2cc1Cl` was “inactive”.
For the compound `CC(C)C1Cc2c(sc3ncnc(NN)c23)CO1` (centres undefined), the Potency entry is “inactive”.
Take `CSCCC(NC(=O)COc1ccccc1)C(=O)N1CCCCCC1` (centres undefined): the Potency result is “inactive”.
The value for `Cc1ccc(S(=O)(=O)N(CCCO)CC(O)CON=C2c3ccccc3-c3ccccc32)cc1` (centres undefined) was 20 µM (active); that for `CCCC(=O)n1nc(-c2ccc(C)cc2)nc1NCc1ccco1` was “inactive”; that for `N#Cc1cc([N+](=O)[O-])c(-n2nnc3ccccc32)c([N+](=O)[O-])c1` was 22.4 µM (active).
The same measure for `Nc1ccc(SCc2nc3cccc4c3n2CCC4)cc1`: “inactive”; for `CCC(C)N1CCC2(CC1)N=c1c3c(O)c4c(O)c(C)c5c(c4c1=N2)C(=O)[C@@](C)(OC=C[C@H](OC)[C@@H](C)[C@@H](OC(C)=O)[C@H](C)[C@H](O)[C@H](C)[C@@H](O)[C@@H](C)C=CC=C(C)C(=O)N3)O5` (some centres undefined): 22.4 µM (active); for `Nc1nc(Sc2ccc([N+](=O)[O-])c3nonc23)c2nc[nH]c2n1`: 22.4 µM (active).
For the compound `O=C1OCCN1C(=O)[C@H]1[C@H](c2ccc(Cl)cc2)C(c2cccc(Cl)c2)=NN1c1ccc(Br)cc1`, the Potency entry is “inactive”.
The value for `COc1ccc2sc(-c3ccc(N(C)C)cc3)c(C#Cc3cncn3C)c2c1` was “inactive”.
Regarding `CCCOc1ccc(-c2nn(-c3ccccc3)cc2/C=C2\SC(N)=NC2=O)cc1`, the Potency result is “inactive”.
With `COc1ccccc1[C@@H]1C(c2ccccc2)=NN(c2ccccc2)[C@H]1C(=O)N1CCOC1=O`, the Potency result is “inactive”.
The value for `CC(Oc1ccc(Cl)cc1)C(=O)Nc1sccc1C(N)=O` (centres undefined) was “inactive”.
The same measure for `O=C(O)c1ccccc1Nc1ccc([N+](=O)[O-])cc1`: “inactive”.
The same measure for `COc1ccc(N2CCN(c3cc(C)c4cccc(C)c4n3)CC2)cc1`: “inactive”.
In the case of `COc1ccc(C(=O)N/N=C/c2sc3ccccc3c2O)cc1`, the Potency result is “inactive”.
On to `COc1ccc2c(Sc3ccccc3)c(C(=O)N3CCC(C)CC3)[nH]c2c1`, for which the Potency is 39.8 µM (active).
Turning to `CCc1c(C2(O)CCCCC2)[nH]c2ccc(C(F)(F)F)cc12`, the Potency was 25.1 µM (active).
Take `COc1ccc(/C=C/C(=O)c2ccccc2)cc1Cn1nnc2ccccc21`: the Potency was 39.8 µM (active).
The value for `COc1ccc(-c2nn(-c3ccccc3)cc2C(=O)Nc2ccc(C(=O)O)cc2)cc1OC` was “inactive”; that for `Cc1ccc(-n2nc(C)c(C(=O)NCCCN3CCN(c4ccc(F)cc4)CC3)c2-n2cccc2)cc1` was 25.1 µM (active); that for `CCOc1ccccc1NC(=O)CCS(=O)(=O)c1ccc(OC)cc1` was “inactive”.
In the case of `CCOC(=O)C1=C(NC(=O)c2cc(S(=O)(=O)N3CCOCC3)ccc2C)Nc2ccccc2N=C1CC`, the Potency entry was “inactive”.
The value for `Cc1cccc(C)c1NC(=O)CN1C(=O)COc2ccccc21` was “inactive”; that for `COc1cccc(C(=O)NCCn2ccc3ccccc32)c1` was “inactive”.
The value for `CC(=O)[C@]1(O)Cc2c(O)c3c(c(O)c2[C@@H](O[C@H]2C[C@H](N)[C@H](O)[C@H](C)O2)C1)C(=O)c1ccccc1C3=O` was 35.5 µM (active) and 20 µM (active).
The same measure for `CC(C)=CCC/C(C)=C/CNC(=O)C[C@H]1C[C@H](C(=O)N2CCOCC2)[C@@]2(CCC3CCCC3)c3[nH]c4cc(CCC(=O)N(C)C)ccc4c3CCN2C1=O`: 35.5 µM (active); for `CCOc1ccc(C2c3c(-c4ccc(C)cc4)n[nH]c3C(=O)N2c2ccc(Cl)cc2)cc1` (centres undefined): 39.8 µM (active).
On to `Cc1cc(C)c(C#N)c(SCC(=O)c2ccccc2)n1`, for which the Potency entry was “inactive”.
The same measure for `O=C(C(Cc1ccccc1)n1cccc1)N1CCCCC1` (centres undefined): “inactive”.
